Test results reported in PubChem BioAssay AID504840 (Johns Hopkins Ion Channel Center, 2011).
Out of some 1,500 compounds screened, about 890 (59%) were called active.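 Rule for the calls: active = inhibition of the choline-evoked signal at any tested dose together with a fitted dose-response curve; inactive = no inhibition at any dose or no curve.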 The set was probably picked from earlier hits. Not all results are given here. Results with a measured potency or affinity are listed apart.

Molecular target: High affinity choline transporter 1 (Homo sapiens) (UniProt Q9GZV3)
Sequence (Q9GZV3 whole entry, looked up): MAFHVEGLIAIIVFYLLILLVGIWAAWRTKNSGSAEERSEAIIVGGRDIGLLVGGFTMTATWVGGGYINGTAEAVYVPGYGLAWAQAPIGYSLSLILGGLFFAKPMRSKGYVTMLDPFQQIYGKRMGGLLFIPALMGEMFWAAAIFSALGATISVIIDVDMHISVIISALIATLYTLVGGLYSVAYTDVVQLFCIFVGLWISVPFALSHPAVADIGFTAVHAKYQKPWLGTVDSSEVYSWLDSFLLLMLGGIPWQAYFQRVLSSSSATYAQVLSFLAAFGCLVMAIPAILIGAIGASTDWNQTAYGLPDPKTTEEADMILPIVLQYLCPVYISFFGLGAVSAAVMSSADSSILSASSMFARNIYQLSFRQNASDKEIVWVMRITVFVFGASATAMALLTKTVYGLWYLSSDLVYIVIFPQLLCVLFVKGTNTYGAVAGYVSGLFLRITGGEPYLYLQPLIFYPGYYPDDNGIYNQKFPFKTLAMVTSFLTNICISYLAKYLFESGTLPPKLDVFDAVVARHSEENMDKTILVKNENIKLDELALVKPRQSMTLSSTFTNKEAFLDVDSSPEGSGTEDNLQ
Test: human choline transporter blockers, potency – cell-based, 5-point CRC, membrane potential dye, dose response (AID 504840);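 note: 0% = buffer-only response and 100% = EC90 choline response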
Settings: HEK293-CHT, choline-induced depolarization, CHT with LV-to-AA double alanine mutation; series mostly up to 37 µM; inhibition: at the top concentration

Structure (SMILES)	inhibition
Cn1c2ccccc2c(=O)c2c(O)cccc21	15.4% (inactive)
O=C(c1cnn2c(C(F)(F)F)cc(-c3cccs3)nc12)N1CCN(Cc2ccccc2)CC1	36.1% (inactive)
C#CCNc1c2c(nc3ncnn13)CC(C)CC2 (stereo not given)	35.4% (inactive)
Cc1ccccc1OCCC(=O)OCC(=O)c1c(N)n(CC(C)C)c(=O)n(C)c1=O	69.1% (inactive)
CC(C)Cn1c(N)c(C(=O)COC(=O)CCNS(=O)(=O)c2ccccc2)c(=O)n(C)c1=O	65% (inactive)
CCc1c(C)nc2ncnn2c1NCCc1ccc(Cl)cc1	28.3% (inactive)
O=C(C1CCN(S(=O)(=O)c2ccc3ccccc3c2)CC1)N1CCN(c2ncccn2)CC1	47.8% (inactive)
CCn1c(N2CCN(S(=O)(=O)c3ccc(OC)cc3)CC2)nc2ccccc21	56.7% (inactive)
O=C(COc1ccccc1/C=C1\SC(=O)NC1=O)Nc1ccccc1	52.7% (inactive)
CCN(CC)C(=O)CSc1nc2ccc(NC(=O)CSc3nccn3C)cc2s1	79.5% (inactive)
Cc1ccc2c(c1)N(S(=O)(=O)c1ccc(CN3C(=O)c4cccnc4C3=O)s1)CCO2	28.7% (inactive)
O=C(Cn1nc(-c2ccccc2)ccc1=O)NCc1ccc(F)cc1	55.3% (inactive)
O=[N+]([O-])c1cc(-c2ncccn2)c([N+](=O)[O-])s1	49.9% (inactive)
Cc1cc(C(=O)CSc2n[nH]c(N)n2)c(C)n1-c1ccc(F)cc1	24.1% (inactive)
Cn1c(CN2CCCC2)c(C#N)c2ccccc21	30.8% (inactive)
NS(=O)(=O)c1ccc(CCNCc2cc(Cl)ccc2OCc2ccccc2)cc1	16.5% (inactive)
Cc1cccc(NC(=O)c2ccccc2O)c1C	38% (inactive)
Cc1nnc(SC(C)C(=O)Nc2sc3c(c2C#N)CCCC3)[nH]c1=O (stereo not given)	23.2% (inactive)
CCOC(=O)C1CCN(C(=O)CSCc2nc(-c3ccc(OCC)cc3)oc2C)CC1	41.5% (inactive)
Cc1nc([N+](=O)[O-])c(Br)n1Cc1ccccc1	30.2% (inactive)
